From publication PMC4336329 (PLoS ONE, 2015)
About 14,000 (4.5%) of roughly 310,000 compounds showed an effect of 50% or more. The effect is printed as a negative number. Many of the other results were omitted from the sample, so strong results are more common in it than they were.

Target: human ether-à-go-go-related gene (hERG) potassium channel (human, UniProt Q12809)
Test: primary screen, population patch clamp on CHO cells stably expressing hERG; higher = less effect of the substance
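Further: peak tail current of the secondary pulse compared with the same well before compound.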

human ether-à-go-go-related gene (hERG) potassium channel, sequence (Q12809 whole entry, looked up): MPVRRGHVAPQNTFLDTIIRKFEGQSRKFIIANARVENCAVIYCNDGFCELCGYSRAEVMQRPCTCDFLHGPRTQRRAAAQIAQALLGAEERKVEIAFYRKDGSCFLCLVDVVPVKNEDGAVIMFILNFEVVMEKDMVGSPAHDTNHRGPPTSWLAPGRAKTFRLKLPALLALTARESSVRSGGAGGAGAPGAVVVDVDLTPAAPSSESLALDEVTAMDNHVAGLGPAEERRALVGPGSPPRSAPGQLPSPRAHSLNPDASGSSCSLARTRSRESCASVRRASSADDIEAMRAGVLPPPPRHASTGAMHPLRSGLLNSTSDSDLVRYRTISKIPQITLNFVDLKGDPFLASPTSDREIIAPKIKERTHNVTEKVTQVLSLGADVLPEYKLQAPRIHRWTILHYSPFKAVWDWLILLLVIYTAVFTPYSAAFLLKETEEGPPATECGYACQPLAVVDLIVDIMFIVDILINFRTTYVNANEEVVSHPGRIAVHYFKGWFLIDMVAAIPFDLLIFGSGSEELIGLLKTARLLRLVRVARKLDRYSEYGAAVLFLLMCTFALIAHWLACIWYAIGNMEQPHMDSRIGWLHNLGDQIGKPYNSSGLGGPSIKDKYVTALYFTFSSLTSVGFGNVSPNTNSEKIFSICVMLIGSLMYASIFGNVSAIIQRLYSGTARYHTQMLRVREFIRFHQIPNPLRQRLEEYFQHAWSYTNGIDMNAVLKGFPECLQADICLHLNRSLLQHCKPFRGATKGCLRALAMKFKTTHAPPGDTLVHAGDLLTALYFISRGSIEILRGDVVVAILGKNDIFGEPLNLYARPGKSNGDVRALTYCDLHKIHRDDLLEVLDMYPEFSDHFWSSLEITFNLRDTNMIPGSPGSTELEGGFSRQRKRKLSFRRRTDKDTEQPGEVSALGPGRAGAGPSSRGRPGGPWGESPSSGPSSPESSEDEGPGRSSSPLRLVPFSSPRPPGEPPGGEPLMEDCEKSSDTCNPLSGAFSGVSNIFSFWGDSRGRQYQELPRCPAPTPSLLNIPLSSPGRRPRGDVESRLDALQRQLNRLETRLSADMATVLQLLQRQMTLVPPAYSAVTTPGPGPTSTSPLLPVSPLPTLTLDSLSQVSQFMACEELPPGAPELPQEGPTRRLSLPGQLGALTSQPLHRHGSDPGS

How did the “hERG current change (%, negative = inhibition) at 10uM” value turn out when `CCOC(=O)Nc1ccc2c(c1)N(C(=O)CCN(C)C)c1ccccc1CC2` was run?
Its value is -40.7%.

How did the “hERG current change (%, negative = inhibition) at 10uM” value turn out when `c1ccc(CSCc2cn3ccsc3n2)cc1` was run?
Its value is -4.45%.

For `Clc1ccc(-c2cnc3n2CCC3)cc1`, which “hERG current change (%, negative = inhibition) at 10uM” value is on record?
The value was -23.1%.

How did the “hERG current change (%, negative = inhibition) at 10uM” value turn out when `N#CCSc1nnc(-c2ccccc2O)n1CCc1ccccc1` was run?
Its value is -10.7%.

For `COc1ccc(N2C(=O)CC(N3CCN(c4ccc(C(=O)c5cccnc5)cc4)CC3)C2=O)cc1` (stereo not shown), which “hERG current change (%, negative = inhibition) at 10uM” value is on record?
The value was -48.2%.

`CCOc1cccc(OCC)c2c(C)[n+](CC3CCCO3)c(C)c1-2.[O-][Cl+3]([O-])([O-])[O-]` (stereo not shown) was tested. Which “hERG current change (%, negative = inhibition) at 10uM” value did it give?
Its value is -36.9%.

With `CN(C)c1ccc(C(=O)c2ccccc2C(=O)O)c(O)c1` as the molecule, how does the “hERG current change (%, negative = inhibition) at 10uM” value read?
The value was 12.7%.

With `COc1ccc(-c2nc3n(n2)C(c2ccncc2)C(C(N)=O)=C(C)N3)cc1` (stereo not shown) as the molecule, how does the “hERG current change (%, negative = inhibition) at 10uM” value read?
Its value is 0.391%.

For `O=C(NCCc1nc2ccccc2[nH]1)/C(=C/c1ccc2c(c1)OCO2)NC(=O)c1ccc(Cl)cc1Cl`, which “hERG current change (%, negative = inhibition) at 10uM” value is on record?
The value was -76.3%.

With `OCCCNc1cc(-c2ccnc(Nc3cccc(Cl)c3)n2)ccn1` as the molecule, how does the “hERG current change (%, negative = inhibition) at 10uM” value read?
Its value is -30.3%.

Which “hERG current change (%, negative = inhibition) at 10uM” value does the source give for `O=C(c1ccco1)N1CCN(Cc2cc(=O)oc3cc(O)ccc23)CC1` here?
Its value is -69.3%.

`Nc1c2c(nc3ccc(Br)cc13)N(c1ccccc1)CC2.O=C(O)C(=O)O` was tested. Which “hERG current change (%, negative = inhibition) at 10uM” value did it give?
The value was -21.3%.

How did the “hERG current change (%, negative = inhibition) at 10uM” value turn out when `O=C(NC1CCCCC1)N1CCC(n2c(=O)[nH]c3ccccc32)CC1` was run?
Its value is 2.34%.

`CC(=O)N1CCC2(CC1)CC(=O)c1cc(OCC(=O)NCc3ccc(C)cc3)ccc1O2` was tested. Which “hERG current change (%, negative = inhibition) at 10uM” value did it give?
The value was -21.3%.

How did the “hERG current change (%, negative = inhibition) at 10uM” value turn out when `COc1ccc(C2C(C(=O)N3CCC4(CC3)OCCO4)CC(=O)N2c2ccc(OC)cc2)cc1` (stereo not shown) was run?
Its value is -6.88%.

How did the “hERG current change (%, negative = inhibition) at 10uM” value turn out when `CCOc1ccc(OCCC(=O)OCC(=O)Nc2ccc3c(c2)OCCO3)cc1` was run?
Its value is -5.02%.

For `CN1CCN(C(=O)c2ccccc2NC(=O)CCN2C(=O)c3ccccc3C2=O)CC1`, which “hERG current change (%, negative = inhibition) at 10uM” value is on record?
Its value is -3.71%.

`COC(=O)c1ccc(Nc2cc(C)nc3nc(C)nn23)cc1` was tested. Which “hERG current change (%, negative = inhibition) at 10uM” value did it give?
The value was -37.8%.

With `CO/N=C/c1ccc(N2CCN(C(=O)c3cccc(C(F)(F)F)c3)CC2)c([N+](=O)[O-])c1` as the molecule, how does the “hERG current change (%, negative = inhibition) at 10uM” value read?
Its value is -43.5%.

`CC(C)(C)c1ccc(C(=O)NCCCN2CCN(CCCNC(=O)c3ccc(C(C)(C)C)cc3)CC2)cc1` was tested. Which “hERG current change (%, negative = inhibition) at 10uM” value did it give?
The value was -63.6%.

Which “hERG current change (%, negative = inhibition) at 10uM” value does the source give for `CCOc1cccc(=O)c2c(C)n(CC3CCCO3)c(C)c12` (stereo not shown) here?
Its value is -2.39%.

For `NC(=O)c1nnn(-c2nonc2N)c1-c1ccc([N+](=O)[O-])cc1`, which “hERG current change (%, negative = inhibition) at 10uM” value is on record?
The value was 24.7%.

For `CCC(NC(=O)c1ccccc1NC(=O)c1ccco1)C(=O)NNC(=O)c1ccncc1` (stereo not shown), which “hERG current change (%, negative = inhibition) at 10uM” value is on record?
Its value is 8.86%.

Which “hERG current change (%, negative = inhibition) at 10uM” value does the source give for `COCCn1c(SCC(=O)N(C(C)C)C(C)C)nnc1-c1cc2ccccc2cc1O` here?
The value was -15.8%.

How did the “hERG current change (%, negative = inhibition) at 10uM” value turn out when `Cc1ccc(NC(=O)CCN2CCC(C)CC2)cc1.Cl` was run?
The value was 18.6%.

With `COc1ccc(NC(=O)CSc2ccc3nnc(-c4cccnc4)n3n2)c(OC)c1` as the molecule, how does the “hERG current change (%, negative = inhibition) at 10uM” value read?
The value was -32.4%.

Which “hERG current change (%, negative = inhibition) at 10uM” value does the source give for `COCCC(=O)N1CCC(Oc2ccc(C(=O)NCCCC3CCCC3)cc2)CC1` here?
Its value is -37.3%.

With `CN(CCNC(=O)C1CCC(=O)N(Cc2ccc(Cl)cc2)C1)CCc1ccccc1` (stereo not shown) as the molecule, how does the “hERG current change (%, negative = inhibition) at 10uM” value read?
Its value is -72.6%.

For `O=C(NCCCN1CCOCC1)c1sc2cc(Cl)ccc2c1Cl`, which “hERG current change (%, negative = inhibition) at 10uM” value is on record?
Its value is -69.6%.

`CC(CN(C)Cc1ccccc1)OC(=O)c1cccs1.Cl` (stereo not shown) was tested. Which “hERG current change (%, negative = inhibition) at 10uM” value did it give?
Its value is -10.5%.

For `O=C(NCC1CCCO1)c1cc2cc(F)ccc2[nH]1` (stereo not shown), which “hERG current change (%, negative = inhibition) at 10uM” value is on record?
Its value is 9.11%.

For `Cl.O=c1cc(-c2ccccc2)[nH]n1-c1nc2ccccc2[nH]1`, which “hERG current change (%, negative = inhibition) at 10uM” value is on record?
The value was 7.02%.

For `CN(C)C(=S)c1ccc2ccccc2n1`, which “hERG current change (%, negative = inhibition) at 10uM” value is on record?
Its value is 17.1%.

How did the “hERG current change (%, negative = inhibition) at 10uM” value turn out when `O=C(Cn1cc2c(n1)CCCC2)N1CCCC1` was run?
The value was 5.98%.

`CS(=O)(=O)N(CC(=O)N1CCN(Cc2ccccc2)CC1)c1ccc(F)cc1` was tested. Which “hERG current change (%, negative = inhibition) at 10uM” value did it give?
The value was -3.35%.

For `Cc1ccc(C)c(NS(=O)(=O)c2cc3c4c(c2)CC(=O)N4CCC3)c1`, which “hERG current change (%, negative = inhibition) at 10uM” value is on record?
The value was 4.86%.

Which “hERG current change (%, negative = inhibition) at 10uM” value does the source give for `CN(C)CCN(Cc1ccco1)C(=O)c1oc2ccccc2c1NC(=O)COc1ccccc1` here?
The value was -88.7%.

How did the “hERG current change (%, negative = inhibition) at 10uM” value turn out when `CC(=O)N1CCN(C(=O)COc2ccc(N(C)S(=O)(=O)c3cccs3)cc2)CC1` was run?
The value was -14.7%.

`Cc1ccc2cc3cc(C(=O)NCCCN4CCCC4=O)oc3nc2c1` was tested. Which “hERG current change (%, negative = inhibition) at 10uM” value did it give?
Its value is 2.4%.

`CC(=O)c1ccc(OCC(=O)NCC2(N3CCCCC3)CCCCC2)cc1` was tested. Which “hERG current change (%, negative = inhibition) at 10uM” value did it give?
Its value is 4.71%.

For `COc1ccccc1CN1CC(C(=O)NCc2ccc(C)c(F)c2)CCC1=O` (stereo not shown), which “hERG current change (%, negative = inhibition) at 10uM” value is on record?
Its value is 0.721%.

For `COC(=O)c1ccc2c(=O)n(CCN3CCOCC3)c(SCC(=O)NCc3ccccc3)nc2c1`, which “hERG current change (%, negative = inhibition) at 10uM” value is on record?
Its value is -46.1%.

How did the “hERG current change (%, negative = inhibition) at 10uM” value turn out when `COc1ccc(S(=O)(=O)N2CCCCCC2)cc1C(=O)NCc1ccc(C)cc1` was run?
Its value is -29.1%.

Which “hERG current change (%, negative = inhibition) at 10uM” value does the source give for `CCc1nn(CC(=O)NCCCN(CC)Cc2ccccc2)c(=O)c2cc3sccc3n12` here?
The value was -50.2%.

For `COc1cccc(C2=NC(C)(C)NC(c3ccccc3O)C2)c1` (stereo not shown), which “hERG current change (%, negative = inhibition) at 10uM” value is on record?
Its value is 2.64%.

`COc1ccc(C(=O)c2sc3nc(-c4ccccc4)ccc3c2N)cc1OC` was tested. Which “hERG current change (%, negative = inhibition) at 10uM” value did it give?
Its value is 18.1%.

With `CCC1CCC(N2CCN(c3cccc(OC)c3)CC2)CC1` (stereo not shown) as the molecule, how does the “hERG current change (%, negative = inhibition) at 10uM” value read?
The value was -33.7%.

For `COc1ccc(OCCN(C)Cc2c(O)ccc3ccccc23)cc1`, which “hERG current change (%, negative = inhibition) at 10uM” value is on record?
The value was 19%.

Which “hERG current change (%, negative = inhibition) at 10uM” value does the source give for `C=C1C(=O)O[C@@H]2C[C@@H](C)[C@@H]3C=CC(=O)[C@@]3(C)[C@@H](OC(=O)CC(=O)O[C@H]3[C@@H]4C(=C)C(=O)O[C@@H]4C[C@@H](C)[C@@H]4C=CC(=O)[C@]43C)[C@H]12` here?
Its value is -38.6%.

Which “hERG current change (%, negative = inhibition) at 10uM” value does the source give for `Cc1ccc(NC(=O)CCNC(=O)c2ccc([N+](=O)[O-])cc2)cc1C` here?
The value was -0.694%.

For `CN1C(=O)/C(=C/c2cccc(Cl)c2)Sc2ccc(C(=O)N3CCOCC3)cc21`, which “hERG current change (%, negative = inhibition) at 10uM” value is on record?
The value was -50.3%.

With `Cc1ccc2nc3c(cc(C(=O)NC4CCCCC4)c(=N)n3C3CCCCC3)c(=O)n2c1` as the molecule, how does the “hERG current change (%, negative = inhibition) at 10uM” value read?
Its value is -74.7%.

For `CCCn1c2ccccc2c2cnn(CC(=O)N3CCOCC3)c(=O)c21`, which “hERG current change (%, negative = inhibition) at 10uM” value is on record?
Its value is -13.7%.

With `CC(C)OC(=O)c1c(N)n(Cc2ccco2)c2nc3ccccc3nc12` as the molecule, how does the “hERG current change (%, negative = inhibition) at 10uM” value read?
The value was -31.4%.

For `CN(C)CCCn1c2c(c(SCC(=O)Nc3nccs3)nc1=O)CCC2`, which “hERG current change (%, negative = inhibition) at 10uM” value is on record?
The value was -9.32%.
